# Test results published in PubChem BioAssay AID2314 (National Center for Advancing Translational Sciences (NCATS), 2010).
# About 37,000 (12%) of roughly 300,000 compounds were called active. This excerpt belongs to a sample that is enriched for actives. A number with no mark means an inactive call. Rule as the data show it: active = max response mostly above about 13% (no sharp cut-off); inactive = mostly below about 14%.
# Experiment: Cycloheximide Counterscreen for Small Molecule Inhibitors of Shiga Toxin; also: read at 38.3 µM for the half of the compounds with a filed dose; 0% is about no effect
# Conditions: cell reporter, cycloheximide protein synthesis inhibition counterscreen; active compounds read high
row,Structure (SMILES),max response
1,CC(C)[C@H](NC(=O)N1c2ccccc2NC(=O)[C@@H]1C(C)C)C(=O)N[C@H](C(=O)O)c1ccccc1,5.5%
2,CCSc1ccccc1C(=O)Nc1ccc2c(c1)OCO2,21.7% (active)
3,O=C(c1ccc(S(=O)(=O)N2CCOCC2)cc1)N1CCN(c2ccccc2)CC1,-2.23%
4,CC(=O)OCC(NC(=O)C(Cc1ccccc1)NC(=O)OC(C)(C)C)C1OC(n2ccc(=O)[nH]c2=O)C(OC(C)=O)C1OC(C)=O (stereo not drawn),10.7%
5,COc1ccc(CNC(=O)CCN2C(=O)c3ccccc3C2=O)cc1,-8.4%
6,COc1ccc(N(CC(=O)Nc2cccc3ccccc23)S(C)(=O)=O)c(OC)c1,-1.55%
7,Cc1nc(SCC(=O)Nc2cc(C)on2)c2c(C)c(C)sc2n1,-2.36%
8,COc1ccc(C(CCN2CCOCC2)c2c(OC)cc(OC)c3c2OC(=O)CC3c2ccc(OC)cc2)cc1 (stereo not drawn),3.67%
9,COc1ccc(-c2cc(=O)oc3cc(OCC(=O)N(C)C4CCS(=O)(=O)C4)ccc23)cc1 (stereo not drawn),3.93%
10,CC1CC(C)CN(CCCNC(=O)c2csc3c2CCCCC3)C1 (stereo not drawn),13.5%
11,Cc1cccc(NC(=S)N2CCCC(c3nc4ccccc4[nH]3)C2)c1 (stereo not drawn),2.24%
12,CN(C)c1ccc(C(CNC(=O)c2ccc(F)cc2)c2c[nH]c3ccccc23)cc1 (stereo not drawn),-1.36%
13,Cc1ccc(/C=N/NC(=O)CN2CCN(Cc3ccccc3)CC2)s1,8.96%
14,COc1ccc(/C=N/NC(=O)c2cccc(C(F)(F)F)c2)cc1,6.57%
15,Cc1ccc(-c2cn3cc([N+](=O)[O-])ccc3n2)cc1,92.8% (active)
16,O=C(O)CC(Cc1ccccc1)C(=O)Nc1ccc([N+](=O)[O-])cc1 (stereo not drawn),11.6%
17,COc1ccc(/C=C/C(=O)OCC(=O)Nc2cccc(Oc3ccccc3)c2)c(OC)c1,-2%
18,COc1ccc(-n2nnnc2-c2nc3ccccc3s2)cc1,40.1% (active)
19,CC(C)(C)NS(=O)(=O)c1ccc(NC(=O)NC2CCCCC2)cc1,9%
20,Cc1ccc(C)c(OCc2cc(C(=O)N3CCN(c4cnccn4)CC3)no2)c1,19.7%
21,CC(C)N1C(=O)C2C(C(=O)NC3CCCCC3)C3C=CC2(O3)C1C(=O)NC1CCCC1 (stereo not drawn),-1.06%
22,C/C(=N\NC(=O)c1nc(C)cc(C)n1)c1ccccc1,31.4% (active)
23,Cc1ccc(CN(C)Cc2cc(=O)oc3cc(C)c(Cl)cc23)cc1,8.9%
24,O=C(Nc1cccc(-n2cnnn2)c1)c1cccnc1,-4.68%
25,Cc1ccc2c(C)c(C(=O)N3CCC(N4CCC(C(=O)NC5CC5)CC4)CC3)oc2c1,0.384%

row,Structure (SMILES),max response
1,NC(=O)COc1ccc2c3c(c(=O)oc2c1)CCCCC3,12.8% (active)
2,C/C=C/c1ccc(OCC(O)CN2CCCCCCC2)c(OC)c1 (stereo not drawn),9.28%
3,NC(=O)c1c(NC(=O)CSc2nnc(-c3ccco3)n2N)sc2c1CCCC2,5.01%
4,Cc1ccc(NC(=O)O/N=C/c2cccc([N+](=O)[O-])c2)cc1,40.6% (active)
5,COc1ccc(/C=C2/SC(=O)N(CCCCCC(=O)Nc3ccccc3C(=O)O)C2=S)cc1,-7.35%
6,CC(NC(=S)Nc1ccccc1)C(c1cccs1)N1CCOCC1 (stereo not drawn),-0.819%
7,COc1ccccc1-c1sc2ccccc2c1-c1ccc(C(C)=O)cc1,25.3% (active)
8,Cc1ccc(S(=O)(=O)Oc2ccc(/C=N/NC(=O)c3ccncc3)cc2)cc1,6.52%
9,Cc1nnc2sc(-c3ccco3)nn12,-2.36%
10,Cc1scc(C(=O)NNC(=S)NCc2ccccc2)c1C,-0.644%
11,CC1(c2cccc([N+](=O)[O-])c2)CC(C)(C)N(C(=O)c2ccccc2)c2ccccc21 (stereo not drawn),4.81%
12,CCCCC(=O)Nc1ccc2c(c1)OCCO2,36.8% (active)
13,c1ccc2cc3c(NCCN4CCOCC4)ccnc3cc2c1,-2.42%
14,COc1cccc(-c2cc(C(=O)N3CCN(c4ccccc4OC)CC3)no2)c1,7.23%
15,O=C(CN1CCN(CC(=O)Nc2ccc3c(c2)OCO3)CC1)Nc1ccc(F)cc1,-2.15%
16,COc1cc(NC(=O)c2ccccc2NS(=O)(=O)c2ccc(Cl)s2)cc(OC)c1,7.35%
17,CCOC(=O)c1ccc(NC(=O)CCn2c(=O)oc3ccccc32)cc1,9.25%
18,O=C(Nc1ccc2c(c1)OCCO2)c1cnccn1,33%
19,COc1ccccc1C1=Nc2cccc3cccc(c23)N1,-1.72%
20,Cc1cccc(-n2c(O)c(C=Nc3ccccc3N)c(=O)[nH]c2=O)c1,39.4% (active)
21,COc1ccc2c(c1)C(NS(=O)(=O)OCC(Cl)(Cl)Cl)CCC2 (stereo not drawn),0.921%
22,c1n[nH]c(NCc2ccc3c(c2)OCO3)n1,-1.69%
23,CN(C)/C(CN1CCCCC1)=C1\N=C(c2ccccc2)OC1=O,-3.11%
24,Cc1ccc(S(=O)(=O)CC(=O)Nc2nnc(C)s2)cc1,-6.45%
25,COc1cc(CN2CC(C)CC(C)C2)cc([N+](=O)[O-])c1O (stereo not drawn),-0.873%

row,Structure (SMILES),max response
1,CN(NC(=O)c1ccccc1F)c1nc(C(F)(F)F)nc2ccccc12,-3.39%
2,O=C(CN1CCC(NC(=O)Nc2ccccc2)CC1)Nc1cccc([N+](=O)[O-])c1,-2.36%
3,COc1ccc(C(C)NC(=S)NC2CCCCC2)cc1OC (stereo not drawn),-2.46%
4,Cn1cc([N+](=O)[O-])c(C(=O)Nc2cnn(Cc3ccc(F)cc3)c2)n1,9.36%
5,NS(=O)(=O)c1ccc(CNC(=O)c2cnccn2)cc1,-2.6%
6,O=C(Nc1ccccc1Cl)Nc1cccc2cccnc12,31.2% (active)
7,CCc1c(C)c2ccc(OC3CCCCC3=O)cc2oc1=O (stereo not drawn),16.5% (active)
8,Cc1ccc(NN=Nc2nc3c([nH]2)c(=O)n(C)c(=O)n3C)cc1,11.7%
9,COCC(C)NC(=O)c1ccc(-n2nc(C(F)(F)F)cc2-c2cccs2)cc1 (stereo not drawn),1.01%
10,Cc1cccc(NC(=O)C2CCN(S(=O)(=O)c3cccc4cccnc34)CC2)c1,-2.32%
11,Cc1ccc(S(=O)(=O)NCC2CCC(C(=O)N3CCOCC3)CC2)cc1 (stereo not drawn),3.28%
12,CCOC(=O)CSc1nc2ccc(C)cc2[nH]1,17% (active)
13,COc1cccc(NC(=O)N2CCCC2C(=O)NC2CCCCC2)c1 (stereo not drawn),-2.55%
14,C/C=C(\C)C(=O)NCCN1C2=NC[C@H](Cc3ccc(O)cc3)N2C[C@@H]1Cc1ccc(OC)cc1,0.212%
15,COc1ccc(S(=O)(=O)N2CCCC(C(=O)NCCCn3ccnc3)C2)cc1OC (stereo not drawn),-5.51%
16,CCNC(=O)COC(=O)CCNC(=O)c1cccc(C)c1,10.1%
17,CCOC(=O)c1cc2cc(C)ccc2[nH]1,39.7% (active)
18,COc1cccc(C(=O)Nc2ccc(NC(=O)c3ccco3)cn2)c1,55.5% (active)
19,CCCc1cc(=O)oc2c(C)c(OCC(=O)Nc3ccccn3)ccc12,32.5% (active)
20,COc1cc(CN2CCN(Cc3ccc(C)cc3)CC2)c([N+](=O)[O-])cc1OC,-2.69%
21,CC(C)(C)C(=O)Nc1ccc(-c2cn3cccnc3n2)cc1,28.5% (active)
22,Cc1ccc(C(=O)N2CC(=O)Nc3ccc(F)cc3C2c2ccc(F)cc2)cc1 (stereo not drawn),-2.84%
23,COCCCNC(=O)CN1C(=O)CSc2ccc(S(=O)(=O)N3CCOCC3)cc21,-0.345%
24,CC(=O)c1ccc(NC(=O)CCc2nnc3ccc(NCc4ccco4)nn23)cc1,40.6% (active)
25,CC(C)(C)c1cc2cccnc2n1Cc1cccc(F)c1,-4.56%

row,Structure (SMILES),max response
1,Cc1c(C)c2ccc(OCC(=O)N3CCC(C(=O)O)CC3)c(C)c2oc1=O,-2.07%
2,O=C(OCC1O[C@@H](OC(=O)c2cc(O)c(O)c(O)c2)[C@@H](OC(=O)c2cc(O)c(O)c(O)c2)[C@@H](OC(=O)c2cc(O)c(O)c(O)c2)[C@@H]1OC(=O)c1cc(O)c(O)c(O)c1)c1cc(O)c(O)c(O)c1 (stereo partly drawn),-3.49%
3,Nc1ccccc1C(=O)NC1CCCCNC1=O (stereo not drawn),-3.17%
4,O=C(C(=O)N1CCc2ccccc2C1)c1c[nH]c2ccccc12,10.7%
5,CC(C)c1ccc(S(=O)(=O)NC2CCCC2)cc1,-3.21%
6,Cc1ccccc1-c1ccc(C(=O)O)s1,27.3%
7,N#Cc1cccc(CN2CCC(=O)N([C@H](CO)c3ccccc3)CC2)c1,-0.681%
8,O=[N+]([O-])c1ccc2oc(-c3cccc(O)c3)nc2c1,46.9% (active)
9,C/C(=C\C(=O)c1ccc(Br)cc1)N1CCCCC1,-3.58%
10,Cc1[nH]c2ccccc2c1C(=O)COC(=O)c1c(-c2ccccc2)noc1C,-1.13%
11,O=C1COc2ccc(S(=O)(=O)NCCc3ccc(Cl)cc3)cc2N1,-8.47%
12,Cc1ccc2c(c1)N(CC(=O)N1CCOCC1)C(=O)CO2,-3.08%
13,O=C(Cc1cccc2ccccc12)Nc1ccc2oc(-c3ccccc3)nc2c1,51.7% (active)
14,COc1cc(C(=O)NNC(=O)c2ccc(S(=O)(=O)N3CCCCC3)cc2)cc(OC)c1OC,-1.13%
15,C/C(Cc1ccccc1)=N\NC(=O)CNC(=O)c1ccc2c(c1)OCCO2,-2.54%
16,O=C1CS(=O)CN1c1ccc(Oc2ccccc2)cc1 (stereo not drawn),-1.61%
17,c1ccc(-n2nnnc2NC2CCCCCC2)cc1,-1.89%
18,CC(NCc1ccccc1OC1CCCC1)c1ccccc1 (stereo not drawn),-1.87%
19,COc1ccc(CCNC(=O)C(=O)NCC2OCCN2S(=O)(=O)c2ccc(OC)c(C)c2)cc1 (stereo not drawn),0.773%
20,O=C(Nc1cccc([N+](=O)[O-])c1)Nc1ccc(Cl)cn1,-1.76%
21,Nc1ccn(C2CC(O)C(CO)O2)c(=O)n1 (stereo not drawn),-1.51%
22,COc1cccc(NC(=O)CC(c2ccc(OC(C)C)cc2)c2ccccc2OC)c1 (stereo not drawn),2.51%
23,O=C(Nc1nnc(Cc2ccc(Cl)cc2)s1)c1cccnc1,1.24%
